# Test results: PubChem BioAssay (EPA / NIEHS)
# Inconclusive results are not listed. The source made the active and inactive calls. The calls were made as follows, unless noted: active = hit-call score of the fitted dose curve at least 0.9, where 1 is the maximum; inactive = score below 0.9.
# Legend:
# [1] = CCTE_Padilla_ZF_Score.Any: CCTE's 144 Hour Post-fertilization zebrafish Assay Score for Any Mortality or Malformation, Padilla Lab (AID 2284416)
# How it was run: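 Wild-type zebrafish embryos with chorions, one per well in 10% Hanks' from 6–8 hpf, dosed in sealed plates at 26 C, 14:10 h light:dark; rinsed at 5 dpf; blinded scoring at 6 dpf for death or malformation, versus DMSO.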
# TTR (gene 7276) = experiment: CCTE_GLTED_hTTR_0.125uM: CCTE's human Transthyretin (hTTR) Inhibition Assay, with 0.125uM TTR, Great Lakes Toxicology and Ecology Division (GLTED) Lab (AID 2284431);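 also: hits lower the fluorescence signal relative to DMSO baseline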
# How it was run: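 Cell-free displacement of ANSA probe from 0.125uM TTR after 2 h incubation with chemical. Fluorescence read at 380 nm excitation/475 nm emission; loss of signal relative to DMSO indicates T4-site displacement.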
# [2] = tested on: Brachyury (BRA) Protein Expression, TBXT (gene 6862); experiment: CCTE_Deisenroth_DEVTOX-GLR_Endo_BRA: CCTE's DevTox GLR-Endo Assay Evaluation of Brachyury (BRA) Protein Expression, Deisenroth Lab (AID 2284417)
# How it was run: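 Endpoint is the fraction of BRA reporter-positive cells over total nuclei, corrected by subtracting the 0.2% DMSO value. Chemicals (1 nM - 200 uM, 10 points) were dosed twice during 48 h differentiation of RUES2-GLR cells, read by imaging.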
# [3] = CCTE_Deisenroth_DEVTOX-GLR_Endo_CellCount: Viability Assessment in CCTE's DevTox GLR-Endo Assay, Deisenroth Lab (AID 2284420)
# How it was run: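 RUES2-GLR pluripotent cells seeded 24 h, then differentiated 48 h in defined media with two chemical exposures 24 h apart. Nuclei counted by high-content imaging; 10-point 1 nM–200 uM series; percent change versus 0.2% DMSO.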
# [4] = tested on: SRY-box transcription factor 17 (SOX17) Protein Expression, Deisenroth Lab, SOX17 (gene 64321); experiment: CCTE_Deisenroth_DEVTOX-GLR_Pluri_SOX17: CCTE's DevTox GLR-Pluri Assay Evaluation of SRY-box transcription factor 17 (SOX17) Protein Expression, Deisenroth Lab (AID 2284427; active = hit-call score of the fitted dose curve at least 0.9, where 1 is the maximum)
# How it was run: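 RUES2-GLR pluripotent cells were induced toward endoderm over 48 h and received two compound doses 24 h apart, in a 10-point series from 1 nM to 200 uM. The percentage of SOX17+ cells among total cells was measured by high-content imaging and reported minus the 0.2% DMSO control.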
# [5] = tested on: SRY-box transcription factor 2 (SOX2) Protein Expression, Deisenroth Lab, SOX2 (gene 6657); experiment: CCTE_Deisenroth_DEVTOX-GLR_Pluri_SOX2: CCTE's DevTox GLR-Pluri Assay Evaluation of SRY-box transcription factor 2 (SOX2) Protein Expression, Deisenroth Lab (AID 2284428)
# How it was run: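 RUES2-GLR human pluripotent cells, two exposures 24 h apart over 48 h differentiation; 10-point series 1 nM - 200 uM. High-content imaging gives SOX2+ cells divided by cell count, reported as percent change versus 0.2% DMSO.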
# [6] = tested on: Brachyury (BRA) Protein Expression, Deisenroth Lab, TBXT (gene 6862); experiment: CCTE_Deisenroth_DEVTOX-GLR_Pluri_BRA: CCTE's DevTox GLR-Pluri Assay Evaluation of Brachyury (BRA) Protein Expression, Deisenroth Lab (AID 2284429; active = hit-call score of the fitted dose curve at least 0.9, where 1 is the maximum)
# How it was run: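 Human pluripotent RUES2-GLR cells, seeded 24 h, were differentiated 48 h in defined media with two chemical doses at 24-h intervals (10-point, 1 nM - 200 uM). Readout: percent BRA+ cells by fluorescent reporter imaging, minus 0.2% DMSO control.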
# [7] = CCTE_Deisenroth_DEVTOX-GLR_Pluri_CellCount: Viability Assessment in CCTE's DevTox GLR-Pluri Assay Evaluation of Total Cell Counts, Deisenroth Lab (AID 2284430)
# How it was run: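 RUES2-GLR human pluripotent cells, seeded 24 h, then differentiated 48 h with two chemical exposures 24 h apart; 10-point series 1 nM - 200 uM. Fixed, nuclear-stained, imaged (5 fields/well); nuclei count as % change vs 0.2% DMSO.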
smiles,measurement,setting,value
O=C(O)CCC(F)(F)C(F)(F)C(F)(F)C(F)(F)C(F)(F)F,AC50,[1],10 µM (active)
CCCCCCCCCCCC(=O)O,AC50,TTR (gene 7276),3.05 µM (active)
Cc1[nH]nc2c1N=C(c1ccccc1Cl)c1cc([N+](=O)[O-])ccc1N2,AC50,TTR (gene 7276),0.771 µM (active)
CC(=O)Nc1ccc(O)cc1,outcome,[2],inactive
same,outcome,[3],inactive
same,outcome,[4],inactive
same,outcome,[5],inactive
same,outcome,[6],inactive
same,outcome,[7],inactive
CCCCc1ccc2ccccc2c1S(=O)(=O)O,AC50,TTR (gene 7276),0.712 µM (active)
C=CC(F)(F)C(F)(F)C(F)(F)C(F)(F)F,outcome,[1],inactive
COc1cc([N+](=O)[O-])ccc1N,AC50,TTR (gene 7276),14.9 µM (active)
FCOC(C(F)(F)F)C(F)(F)F,outcome,[1],inactive
O=P(O)(O)CCC(F)(F)C(F)(F)C(F)(F)C(F)(F)C(F)(F)C(F)(F)F,AC50,[1],25.6 µM (active)
O=C1NS(=O)(=O)c2ccccc21,outcome,[2],inactive
same,outcome,[3],inactive
same,outcome,[4],inactive
same,outcome,[5],inactive
same,outcome,[6],inactive
same,outcome,[7],inactive
FC(OC(F)(F)C(F)(F)C(F)(F)F)C(F)(F)F (stereo not drawn),outcome,[1],inactive
CCCCCCCCCC=CCC1CC(=O)OC1=O (stereo not drawn),AC50,TTR (gene 7276),7.87 µM (active)
O=C(F)C(F)(F)C(F)(F)C(F)(F)C(=O)F,outcome,[1],inactive
O=C(CC(=O)C(F)(F)C(F)(F)C(F)(F)F)c1cccs1,AC50,[1],3.55 µM (active)
NC(C(F)(F)F)C(F)(F)F,outcome,[1],inactive
CN(C)CCOC(c1ccccc1)c1ccccc1,AC50,[2],46.8 µM (active)
same,AC50,[3],61.7 µM (active)
same,AC50,[4],36.2 µM (active)
same,AC50,[5],83.2 µM (active)
same,AC50,[6],19.8 µM (active)
same,outcome,[7],inactive
FC(F)(F)C1(F)C(F)(F)C(F)(F)C(F)(F)C(F)(C(F)(F)F)C1(F)F (stereo not drawn),outcome,[1],inactive
CN(CCO)S(=O)(=O)C(F)(F)C(F)(F)C(F)(F)C(F)(F)C(F)(F)C(F)(F)C(F)(F)C(F)(F)F,AC50,[1],9.78 µM (active)
FC1(F)C=CC(F)(F)C1(F)F,outcome,[1],inactive
FC(F)=C(F)C(F)(F)C(F)(F)C(F)(F)C(F)F,outcome,[1],inactive
O=C(OC(=O)C(F)(F)C(F)(F)F)C(F)(F)C(F)(F)F,outcome,[1],inactive
O=CC(F)(F)C(F)(F)C(F)(F)F,outcome,[1],inactive
O=C1OC(=O)C(F)(F)C1(F)F,outcome,[1],inactive
